Where “and” joins values, the source holds several entries; their conditions need not be identical. Equal values may be shown once. Screen size: about 5,500 compounds; about 2,000 (36%) were called active. Another 18% or so got no clear call; they are omitted. Cut-off read from the data, not from the text of the source: active = normalized growth mostly below about 0.91 (no sharp cut-off); inconclusive = no clear call, values can overlap the other calls; inactive = mostly above about 0.92. This is one part of the list.
Experiment: chemical genetic growth profiling, strain panel (AID 1159580);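 note: tested at 20 µM; growth read once vehicle control cultures reached saturation at 30 °C; 1 = growth at the plate median or of vehicle wells; lower values mean less growth of the strain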
Conditions: S. cerevisiae deletion strains, growth OD

Measured: normalized growth

COc1cc(CNC(=O)CCCC/C=C/C(C)C)ccc1O
inactive: locus YAL013W, strain DEP1, stronger effect = lower value 1.01 | locus YAL021C, strain ccr4, stronger effect = lower value 0.971 | locus YAL026C, strain drs2, stronger effect = lower value 0.994 | locus YAL030W, strain snc1, stronger effect = lower value 0.987 | locus YBL061C, strain skt5, stronger effect = lower value 0.99 | locus YBR009C, strain hhf1, stronger effect = lower value 0.951 | locus YBR021W, strain FUR4, stronger effect = lower value 0.978 | locus YBR023C, strain chs3, stronger effect = lower value 0.975 | locus YBR171W, strain sec66, stronger effect = lower value 0.979 | locus YBR229C, strain ROT2, stronger effect = lower value 0.994 | locus YBR231C, strain swc5, stronger effect = lower value 0.981 | locus YBR279W, strain paf1, stronger effect = lower value 0.983 | locus YCL011C, strain gbp2, stronger effect = lower value 0.979 | locus YCL016C, strain dcc1, stronger effect = lower value 0.989 | locus YCL029C, strain bik1, stronger effect = lower value 0.988 | locus YCL069W, strain vba3, stronger effect = lower value 0.992 | locus YCR088W, strain abp1, stronger effect = lower value 0.964 | locus YDL005C, strain med2, stronger effect = lower value 0.965 | locus YDL035C, strain GPR1, stronger effect = lower value 0.972 | locus YDL040C, strain nat1, stronger effect = lower value 0.997 | locus YDL074C, strain BRE1, stronger effect = lower value 0.979 | locus YDL101C, strain DUN1, stronger effect = lower value 1.01 | locus YDL134C, strain PPH21, stronger effect = lower value 1 | locus YDL185W, strain tfp1, stronger effect = lower value 0.986 | locus YDL192W, strain arf1, stronger effect = lower value 0.989 | locus YDR001C, strain nth1, stronger effect = lower value 0.997 | locus YDR069C, strain doa4, stronger effect = lower value 0.981 | locus YDR101C, strain arx1, stronger effect = lower value 0.969 | locus YDR137W, strain rgp1, stronger effect = lower value 0.997 | locus YDR159W, strain sac3, stronger effect = lower value 0.999 | locus YDR162C, strain NBP2, stronger effect = lower value 1.04 | locus YDR195W, strain ref2 0.959 | locus YDR297W, strain sur2, stronger effect = lower value 0.973 | locus YDR318W, strain mcm21, stronger effect = lower value 1 | locus YDR334W, strain swr1, stronger effect = lower value 0.998 | locus YDR335W, strain msn5, stronger effect = lower value 0.968 | locus YDR388W, stronger effect = lower value 0.99 | locus YDR392W, strain spt3, stronger effect = lower value 0.956 | locus YDR502C, strain sam2, stronger effect = lower value 0.961 | locus YEL003W, strain gim4, stronger effect = lower value 0.984 | locus YEL037C, strain rad23, stronger effect = lower value 0.99 | locus YEL061C, strain CIN8 (second series), stronger effect = lower value 0.983 | locus YEL061C, strain CIN8, stronger effect = lower value 1.01 | locus YER015W, strain faa2, stronger effect = lower value 1 | locus YER016W, strain bim1, stronger effect = lower value 1.01 | locus YER110C, stronger effect = lower value 0.969 | locus YER111C, strain swi4, stronger effect = lower value 0.991 | locus YER155C, strain BEM2 (second series), stronger effect = lower value 0.953 | locus YER155C, strain BEM2, stronger effect = lower value 0.994 | locus YER167W, strain BCK2, stronger effect = lower value 1.01 | locus YFR010W, strain ubp6, stronger effect = lower value 0.973 | locus YGL078C, strain dbp3, stronger effect = lower value 0.974 | locus YGL086W, strain mad1, stronger effect = lower value 0.996 | locus YGL167C, strain pmr1, stronger effect = lower value 0.988 | locus YGL173C, strain kem1, stronger effect = lower value 0.978 | locus YGL227W, strain vid30, stronger effect = lower value 0.975 | locus YGL240W, strain doc1, stronger effect = lower value 0.975 | locus YGL248W, strain PDE1, stronger effect = lower value 1.02 | locus YGL253W, strain hxk2, stronger effect = lower value 0.987 | locus YGR135W, strain pre9, stronger effect = lower value 0.991 | locus YGR252W, strain gcn5, stronger effect = lower value 0.898 | locus YHR013C, strain ard1, stronger effect = lower value 0.999 | locus YHR027C, strain rpn1, stronger effect = lower value 0.984 | locus YHR030C, strain SLT2, stronger effect = lower value 1.02 and 0.997 | locus YHR079C, strain IRE1 (second series), stronger effect = lower value 1 | locus YHR079C, strain IRE1, stronger effect = lower value 0.989 | locus YHR094C, strain hxt1, stronger effect = lower value 0.981 | locus YHR129C, strain ARP1, stronger effect = lower value 1.02 | locus YHR142W, strain chs7, stronger effect = lower value 0.998 | locus YHR200W, strain rpn10, stronger effect = lower value 1.01 | locus YIL066C, strain RNR3, stronger effect = lower value 1.01 | locus YIL073C, strain SPO22, stronger effect = lower value 0.972 | locus YIL125W, strain kgd1, stronger effect = lower value 0.993 | locus YIR030C, strain dcg1, stronger effect = lower value 0.986 | locus YJL092W, strain hpr5, stronger effect = lower value 0.99 | locus YJL095W, strain BCK1 (second series), stronger effect = lower value 0.986 | locus YJL095W, strain BCK1, stronger effect = lower value 1.05 and 0.999 | locus YJL115W, strain asf1, stronger effect = lower value 0.979 | locus YJL129C, strain trk1, stronger effect = lower value 0.955 | locus YJL134W, strain LCB3, stronger effect = lower value 1.01 | locus YJL154C, strain vps35, stronger effect = lower value 0.98 | locus YJL164C, strain tpk1, stronger effect = lower value 0.994 | locus YJL166W, strain qcr8, stronger effect = lower value 0.973 | locus YJL168C, strain set2, stronger effect = lower value 0.981 | locus YJL187C, strain SWE1 (second series), stronger effect = lower value 1.01 | locus YJL187C, strain SWE1, stronger effect = lower value 0.994
